From PubChem BioAssay AID1626 (SRMLSC, 2009)
Screen size: about 220,000 compounds; about 2,000 (0.91%) were called active. Not shown: some 2% with an inconclusive outcome. Rule as the data show it: inconclusive = inhibition above about 80% without an active follow-up result; inactive = below that; test concentration not stated here. A selection follows. Results with a measured potency or affinity are listed apart.

Test: M. tuberculosis H37Rv growth inhibitors, H37Rv strain (AID 1626);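 also: bacteria incubated seven days before Alamar blue readout; 0% = bacteria only wells and 100% = bacteria with antibiotic wells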
Conditions: active compounds read high, concentration not given here

| SMILES | inhibition |
| --- | --- |
| Cc1ccc(/C=N/NC(=O)c2cccnc2)s1 | -7.82% (inactive) |
| O=C(Nc1ccc(F)cc1)c1ccc(S(=O)(=O)N2CCOCC2)o1 | -14.1% (inactive) |
| COC(C[C@@H](O)C[C@@H](O)COCc1ccccc1)OC | -11.1% (inactive) |
| Cn1c(SCC(=O)N2CCCc3ccccc32)nc2cccnc21 | 4.22% (inactive) |
| O=C(Nc1nnc(-c2cccnc2)s1)c1cccs1 | -11.7% (inactive) |
| CC(C)(Oc1ccc(Cl)cc1)C(=O)OCn1nnc2ccccc2c1=O | 62.5% (inactive) |
| COc1ccc(-n2c(C)cc(C(=O)CCl)c2C)cc1 | -6.35% (inactive) |
| CC(=O)c1c(C(C)=O)c(C)n(-c2cccc([N+](=O)[O-])c2)c1C | -7.09% (inactive) |
| Cc1cc(C)c(S(=O)(=O)N(C)CC(=O)NCc2ccccn2)c(C)c1 | -8.63% (inactive) |
| CCn1ccnc1CN(C)Cc1cn(C)nc1-c1ccccc1F | -1.63% (inactive) |
| COc1cccc(/C=N/n2c(SC)nnc2-c2ccccc2)c1OC | -6.45% (inactive) |
| Cc1ccc(CN(C(=O)Cc2cccs2)C(C(=O)NC2CCCC2)c2ccncc2)cc1 (centres undefined) | 7.49% (inactive) |
| O=C(Nc1ccc(S(=O)(=O)Nc2ccc(Cl)cc2)cc1)C1CCCO1 (centres undefined) | 5.71% (inactive) |
| CC(=O)c1ccc(NC(=O)c2ccc(CNc3c(N4CCCC4)c(=O)c3=O)cc2)cc1 | 2.39% (inactive) |
| O=C(NCc1ccc(Cl)cc1)c1ccc(CNc2c(N3CCOCC3)c(=O)c2=O)cc1 | 87.6% (inactive) |
| O=C(NCc1ccc(Cl)cc1)c1ccc(CNc2c(N3CCCC3)c(=O)c2=O)cc1 | 4.26% (inactive) |
| Cc1cc(C)cc(NC(=O)c2ccc(CNc3c(N4CCOCC4)c(=O)c3=O)cc2)c1 | 12.3% (inactive) |
| COc1cc2c(cc1NC(=O)CSc1nnc(Cc3cccs3)n1Cc1ccco1)oc1ccccc12 | 7.99% (inactive) |
| CC(C)c1ccc(NC(=O)Cn2cccc2C2=NC(c3ccccc3)CO2)cc1 (centres undefined) | -2.83% (inactive) |
| COc1ccc(C(CCN)Cc2ccccc2)cc1 (centres undefined) | 1.28% (inactive) |
| O=S1(=O)CCN(OCc2ccc(F)cc2Cl)CC1 | -5.47% (inactive) |
| CCOc1cc(C)nc(Oc2ccc(=O)[nH]n2)n1 | -1.8% (inactive) |
| Cc1ccc(-c2csc(=Nc3cccnc3)n2CCCN2CCCC2=O)cc1C | 8.37% (inactive) |
| c1ccc2c(c1)[nH]c1cnccc12 | -1.77% (inactive) |

| SMILES | inhibition |
| --- | --- |
| Cc1ccc(C)c2c1[nH]c1ccccc12 | -8.26% (inactive) |
| CC(C)CCNC1=CC(=O)CC(c2ccccc2)C1 (centres undefined) | -3.24% (inactive) |
| CNCCOc1ccccc1OC(C)C | 4.14% (inactive) |
| O=C(O)c1ccc(C(=O)O)c(C(=O)c2ccccc2)c1 | 4.19% (inactive) |
| Cc1nn(Cc2ccc(F)cc2Cl)c(C)c1[N+](=O)[O-] | 5.81% (inactive) |
| Cn1c(-c2sc(=S)n(-c3ccccc3)c2N)nc2ccccc21 | -12.8% (inactive) |
| CCOc1ccc(-n2c(N)c(-c3nc4ccccc4n3C)c3nc4ccccc4nc32)cc1 | 70.5% (inactive) |
| Cc1nc2ccccc2n1CCc1ccccc1 | -7.4% (inactive) |
| N#Cc1c(N)n(CCc2ccc(F)cc2)c2nc3ccccc3nc12 | 7.97% (inactive) |
| CCN(CC)C(=O)C1=C(C)NC(=O)NC1c1ccccc1F (centres undefined) | -2.9% (inactive) |
| COc1ccc(NC(=O)C(C)N2c3cccc4cccc(c34)S2(=O)=O)cc1OC (centres undefined) | -6.4% (inactive) |
| CCC(=O)NC(=S)Nc1cccc(NC(=O)c2ccccc2Cl)c1 | 8.67% (inactive) |
| N#C/C(=C\c1ccc(C(=O)O)cc1)S(=O)(=O)c1cc(Br)ccc1Br | 17% (inactive) |
| CCn1c(SCC(=O)O)nnc1-c1cccnc1 | -5.44% (inactive) |
| CC1CN(c2ncnc3c2c(-c2ccccc2)cn3-c2ccc(F)cc2)CC(C)O1 (centres undefined) | 8.16% (inactive) |
| CN1Cc2c(N3CCOCC3)nc3sc(C(=O)c4ccccc4)c(N)c3c2CC1(C)C | 8.23% (inactive) |
| CCOC(=O)c1sc2nc(N3CCOCC3)c3c(c2c1N)CC(C)(C)N(C)C3 | -3.62% (inactive) |
| Cc1ccccc1OCCNc1cc(N2CCN(CCO)CC2)ccc1[N+](=O)[O-] | 27.5% (inactive) |
| O=C(NCc1ccccc1)c1nc2c(nnn2Cc2cccc(Cl)c2)c(=O)[nH]1 | -4.36% (inactive) |
| COC(=O)C1CCN(C(=O)c2sc3nc(-c4ccc(F)cc4)cn3c2C)CC1 | 6.16% (inactive) |
| CCCC(=Nc1ccccc1OC)C1=C(O)CC(c2ccccc2)CC1=O (centres undefined) | 2.17% (inactive) |
| CCC(=Nc1ccccc1OC)C1=C(O)CC(c2ccccc2)CC1=O (centres undefined) | 6.17% (inactive) |
| CN(CC(=O)Nc1ccc(S(=O)(=O)N2CCCC2)cc1)CC(=O)Nc1cccc(F)c1 | 2.32% (inactive) |
| O=C1CC(c2cccs2)Cc2nc(NCC3CCCO3)ncc21 (centres undefined) | -8.23% (inactive) |

| SMILES | inhibition |
| --- | --- |
| Cc1nc2ccccc2c(=O)n1NC(=O)/C=C/c1ccccc1Cl | -8.45% (inactive) |
| CCn1c(COc2cccc3ccccc23)nnc1SCC(N)=O | -13.4% (inactive) |
| Cn1c(COc2ccccc2)nnc1SCC(=O)NNC(=O)C1CCCCC1 | -10.3% (inactive) |
| O=C(O)CSc1nnc(COc2cccc3ccccc23)n1Cc1ccccc1 | -1.72% (inactive) |
| COc1cccc(OCc2nnc(SCC(=O)OC3CCCCC3)n2C)c1 | 6.41% (inactive) |
| COc1cccc(C(c2nnnn2CS(=O)(=O)c2ccc(C)cc2)N2CCN(C)CC2)c1OC (centres undefined) | -6.9% (inactive) |
| CN1CCN(CC#CC(C)(O)C2CC3C=CC2C3)CC1 (centres undefined) | 8.02% (inactive) |
| CCN(c1ccccc1)S(=O)(=O)c1ccc(Cl)c(C(=O)OCC(=O)NC(=O)C(C)C)c1 | -9.03% (inactive) |
| CC(C)(C)c1ccc(OC(=O)c2ccc3nsnc3c2)cc1 | 29.5% (inactive) |
| Cc1ccc(OC(=O)c2ccc3snnc3c2)cc1 | 68.6% (inactive) |
| COc1ccc2[nH]c(=O)c(CN(C(=O)c3cccnc3)c3ccccc3C)cc2c1 | -2.62% (inactive) |
| O=C(Nc1ccc(NC(=O)c2ccccn2)cc1)C(=O)Nc1ccc2c(c1)OCCO2 | 1.18% (inactive) |
| COC(=O)CSc1nc(-c2ccc(C)cc2)c2c(c1C#N)CCCC2 | 72.2% (inactive) |
| COc1ccc(-c2c(C#N)c(SCC(N)=O)nc3c2CCCC3)cc1 | 2.47% (inactive) |
| Cc1ccc(-c2c(C#N)c(N)nc3c2CCCC3)o1 | -11.1% (inactive) |
| Cc1ccccc1NC(=O)CSc1nc2c(c(-c3ccco3)c1C#N)CCCC2 | -3.31% (inactive) |
| COC(=O)CSc1nc2c(c(-c3ccc(O)cc3)c1C#N)CCCC2 | -6.65% (inactive) |
| COc1cccc(NC(=O)CSc2nc3c(c(-c4ccco4)c2C#N)CCCC3)c1 | -2.62% (inactive) |
| CCSc1nc2c(c(-c3ccc(C)o3)c1C#N)CCCC2 | 2.67% (inactive) |
| N#Cc1c(SCC(=O)O)nc(-c2ccccc2)c2c1CCCC2 | -9.5% (inactive) |
| O=C(O)c1ccc(-c2noc(-c3cccc(F)c3)n2)cc1 | -9.57% (inactive) |
| COc1ccc2[nH]c(=O)c(CN(CCCN3CCOCC3)C(=O)NCc3ccccc3)cc2c1 | 6.13% (inactive) |
| COc1cc(NC(=O)CSc2nnc(Cn3nnc4ccccc43)n2C)cc(OC)c1 | 3.53% (inactive) |
| CCCCN(C)CCC(=O)Nc1ccc(OC)cc1OC | -13.6% (inactive) |

| SMILES | inhibition |
| --- | --- |
| Cc1ccccc1Nc1cc(C(=O)NCC2CCCO2)c2ccccc2n1 (centres undefined) | 5.9% (inactive) |
| CCOC(=O)N1CCN(C(=S)Nc2cccc(C)c2)CC1 | -4.85% (inactive) |
| COc1ccc(C(=O)Nc2ccc(NC(=O)c3cccs3)cc2)cc1Cl | -14.7% (inactive) |
| CC(=O)Nc1ccc(C(=O)N/N=C/c2ccc(F)cc2)cc1 | 7.2% (inactive) |
| Cc1ccsc1C(C(=O)NC1CCCCC1)N(C(=O)c1csnn1)C1CC1 (centres undefined) | -8.93% (inactive) |
| COC(=O)CSc1cnc2ccccc2n1 | -1.39% (inactive) |
| COC(=O)CSc1nc(-c2ccccc2)nc2ccccc12 | 5.34% (inactive) |
| Cc1ccc(-n2c(C)nn(CCOc3ccccc3)c2=O)cc1 | 6.33% (inactive) |
| CN(C)C(/C=C/Nc1cccc([N+](=O)[O-])c1)=C(C#N)C#N | -7.29% (inactive) |
| CCN(CC)c1nc(Oc2ccc(=O)[nH]n2)nc(N2CCOCC2)n1 | 0.81% (inactive) |
| Cc1ccccc1NC(=O)NC(C)(C)CC(C)(C)C | -4.38% (inactive) |
| COc1cccc(C(C(=O)NC(C)(C)C)N(CC(C)C)C(=O)CCC(=O)Nc2cc(C)on2)c1OC (centres undefined) | -4.52% (inactive) |
| O=C(c1ccc(NC2=NC3CS(=O)(=O)CC3S2)cc1)N1CCN(C(=O)c2ccco2)CC1 (centres undefined) | -2.98% (inactive) |
| Cc1ccc(-n2cc(CN3CCC(CO)(Cc4ccccc4)CC3)cn2)cc1 | 0.885% (inactive) |
| OCC1(Cc2cccc(C(F)(F)F)c2)CCN(Cc2cc(F)cc(F)c2)CC1 | 1.35% (inactive) |
| O=C(CCN1C(=O)c2ccccc2C1=O)C1=NN[C@@H]2C(=O)N(c3ccc4c(c3)OCO4)C(=O)[C@H]12 | -4.07% (inactive) |
| COc1ccc(CN(CC2CCCO2)C(=O)c2cc3sccc3n2C)c(OC)c1 (centres undefined) | -12% (inactive) |
| CC1(C)Cc2c(sc3c2c(=O)n(-c2cccc(Cl)c2)c(=O)n3CC(N)=O)CO1 | -12.2% (inactive) |
| CCOC(=O)C1=CN(Cc2ccc(OC)cc2)C=C(C(=O)OCC)C1c1cccs1 | -0.52% (inactive) |
| Cc1cc(Nc2ccc(C)c(Cl)c2)nc(N2CCOCC2)n1 | 12.8% (inactive) |
| O=C(Nc1ccc2c(c1)OCCO2)c1ccccc1F | 6.75% (inactive) |
| Cc1cc(C(=O)Nc2ccc3c(c2)OCCO3)c2ccccc2n1 | -3.31% (inactive) |
